From ChEMBL document CHEMBL3988442, “University of Dundee, Small-Polar-MMV Screening Library” (2021)
The campaign covered roughly 48,000 compounds. About 13,000 (27%) showed an effect of 50% or more. This is one part of the list.

Each compound was assayed on Wolbachia pipientis (assay: Anti-Wolbachia Cell-Based Screen). Conditions: 5 µM.
Assay type: functional
Set-up: scale not given: in the data most compounds retested in dose-response had high values

Row | Structure (SMILES) | Percent Effect [%]
1 | CC(C)C(=O)NCc1ccc(N(C)C)cc1 | 131.8
2 | Cc1ccccc1-n1cc(-c2ccnc(N[C@H](CO)C(C)C)n2)cn1 | -13.53
3 | COc1ccccc1NC(=O)CC(C)NCCc1sc(C)nc1C (stereo not drawn) | -7.62
4 | Nc1nc(C2CCN(C(=O)c3cnccn3)CC2)cs1 | 113.4
5 | Cc1nc(CNCc2ccc(OC34CCCN(CC3)C4)cc2)n[nH]1 (stereo not drawn) | 103.3
6 | CN(C)C(=O)N1CCC(c2nc3ccc(N4CCCC4)cn3n2)CC1.O=C(O)C(F)(F)F | -5.461
7 | CCn1ncc(C(=O)N2CCN(CC3CCCO3)CC2)c1C (stereo not drawn) | -12.64
8 | CCc1cc(C(=O)N2CCCC2c2nc(O)cc(CC)n2)on1 (stereo not drawn) | 115.5
9 | COc1cccc(OCCCc2cc(C#N)ccn2)c1 | -11.05
10 | Cc1csc(N2CCCN(Cc3noc(C)n3)CC2)n1 | 0.2085
11 | O=C(O)C(F)(F)F.O=C(c1cccnc1)N1CCOC2(COCCN(c3cncnc3)C2)C1 (stereo not drawn) | -2.912
12 | CCCNC(=O)COc1ccc(C)cn1 | 4.173
13 | O=C(NCCc1ccccc1)NCC(O)c1cccc(F)c1 (stereo not drawn) | 91.4
14 | Cc1nnc(CN2CCCC(CCc3ccccc3C(F)(F)F)C2)o1 (stereo not drawn) | 7.283
15 | Cc1cc(N2CCC(N(C)Cc3cccnc3)C2=O)n(C)n1 (stereo not drawn) | 5.804
16 | Cc1ccc(CS(=O)(=O)Cc2nc(N)nc(N(C)C)n2)cc1 | 10.59
17 | COCCCNS(=O)(=O)c1ccc(N2CCCCS2(=O)=O)cc1 | 124.1
18 | CC(=O)Nc1nc(C(=O)N2CCCC(n3ccnc3)C2)cs1 (stereo not drawn) | -0.04658
19 | CC1(C)CN=C(N2CCN(CC3CCCCO3)CC2)S1 (stereo not drawn) | 87.51
20 | Cc1cc(F)ccc1S(=O)(=O)N(C)CC(N)=O | -0.8212
21 | Cc1noc(C)c1CN1CCN(C(C)c2nc(C3CC3)no2)CC1 (stereo not drawn) | 133.7
22 | Cc1cc(C(F)(F)F)nn1CCNC(=O)C(C)n1ccnc1C(C)C (stereo not drawn) | 0.9025
23 | Cn1cc(C(=O)NCC2CCN(C(=O)NCC(F)(F)F)CC2)cn1 | -3.622
